# Results with a measured potency or affinity are listed apart.
# Assays:
# Staphylococcus aureus = settings: Concentration 32 ug.mL-1; ASSAY_TEST Inhibition of Bacterial Growth; detection method Absorption (OD600); MEDIA CAMHB; plate type 384well; NBS; CORNING #3640; time 18 hr
# Escherichia coli = settings: Concentration 32 ug.mL-1; ASSAY_TEST Inhibition of Bacterial Growth; detection method Absorption (OD600); MEDIA CAMHB; plate type 384well; NBS; CORNING #3640; time 18 hr
structure (smiles),measurement,setting,value
CN(C)C(=N)NC(=N)N.Cl [METFORMIN HYDROCHLORIDE],Inhibition,Staphylococcus aureus,23.29%
C=C[C@H]1[C@H](O[C@@H]2O[C@H](CO)[C@@H](O)[C@H](O)[C@H]2O)OC=C2C(=O)OCC[C@]21O [SWERTIAMARIN],Inhibition,Staphylococcus aureus,25.69%
same,Inhibition,Escherichia coli,13.89%

# Reference: ChEMBL document CHEMBL4513158, “CO-ADD screening of RKDF (India) compounds”
